This is an account of results in ChEMBL document CHEMBL3988442, “University of Dundee, Small-Polar-MMV Screening Library” (2021).

Among all 38,000 compounds or so, about 1,200 (3.2%) showed an effect of 50% or more. The median lay at about -58%. Many of the other results were omitted from the sample, so strong results are more common in it than they were.

This assay concerns Plasmodium falciparum. Kind of assay: Calibr Malaria Delayed Death Assay SOP. In kind it is functional, organism-based. The arrangement: scale not given: in the data most compounds retested in dose-response had high values. The conditions noted are these: concentration 4.99e-06 (unit not given; other assays of the set use mol/L).
As for `CC(O)CN1CCc2onc(-c3ccccc3F)c2C1` (stereo unspecified), the “Percent Effect” value is listed as -120.6%.

For the molecule `Cc1ncsc1CN1C[C@@H]2CCCO[C@@H]2[C@H](Nc2ccccn2)C1.O=C(O)C(F)(F)F.O=C(O)C(F)(F)F`, the “Percent Effect” value is listed as -27.39%.

On to `CSc1ccc(C(=O)N2CC(=O)N(CC3CC3)CC(O)C2)cc1` (stereo unspecified), for which the “Percent Effect” value is given as -80.98%.

`Cc1nccc(-c2cccc(NCC(=O)NCC(=O)N3CCCC3)c2)n1`: the “Percent Effect” value is listed as -89.65%.

Take `CCOC(=O)CNC(=O)N1CCc2onc(-c3ccc(Cl)cc3)c2C1`: the “Percent Effect” value was -35.73%.

In the case of `COc1ccccc1OCCN(C)c1cc(C)nc(N)n1`, the “Percent Effect” value amounted to 69.29%.

On to `CC(C)(C)c1cn2c(n1)C(CNCc1ccccn1)CCC2` (stereo unspecified), for which the “Percent Effect” value is recorded as 92.56%.

With `Cc1cc(NCCN)nc(-c2ccccc2O)n1`, the “Percent Effect” value was 78.32%.

On to `CCn1ccnc1CN(C)C(=O)Cn1ccc2ccccc2c1=O`, for which the “Percent Effect” value is on record as -48.52%.

As to `I.c1cc2c(cc1C1(CNC3=NCCN3)CCCC1)OCCO2`, the “Percent Effect” value worked out at 80.88%.

Regarding `N#Cc1cc(Cn2cnc(C3CCC3)cc2=O)ccc1F`, the “Percent Effect” value was -42.13%.

With `CC(C)n1cc(N2CC(C(=O)N3CCN(C)CC3)CC2=O)cn1` (stereo unspecified), the “Percent Effect” value is recorded as -61.38%.

As to `COc1ccc(C[C@H]2CN(c3nnc(C)s3)CC[C@H]2OC)cc1.O=C(O)C(F)(F)F`, the “Percent Effect” value is listed as -6.177%.

For the molecule `COCC1CC2(CCN(C(C)=O)CC2)CN1Cc1csc(C)n1.O=C(O)C(F)(F)F` (stereo unspecified), the “Percent Effect” value was -10.79%.

In the case of `CC(C)Nc1nc2c(s1)C(=O)CN(C(=O)NCc1ccccc1)C2`, the “Percent Effect” value is -132.7%.

Take `CN(C)CCN(C)C[C@@H]1CN(Cc2cccc(O)c2)C[C@@H]1CO`: the “Percent Effect” value is on record as -40.55%.

Turning to `COc1cccc(OC)c1CN1CC(=O)N(c2ccc(C)cc2)CC1C` (stereo unspecified), the “Percent Effect” value is recorded as 75.45%.

Turning to `Cc1cc(C(C)NCCN2CCC(N(C)C)CC2)c(C)s1` (stereo unspecified), the “Percent Effect” value was 81.06%.

On to `O=C(C1CCOC1)N1CCN(Cc2cccnc2)c2ncccc2C1` (stereo unspecified), for which the “Percent Effect” value worked out at -57.83%.

With `Cc1cc(N(C)CCN(C)C)n2nc(C)cc2n1`, the “Percent Effect” value is -114.6%.

For the molecule `Cc1c(C)n(Cc2ccccn2)c2nc3c(c(N)c12)CCCCCC3`, the “Percent Effect” value is given as 58.63%.

For `CC(C)Nc1nc2c(c(N(C)C)n1)CCN(Cc1nccn1C)CC2.O=C(O)C(F)(F)F`, the “Percent Effect” value amounted to 53.11%.

For `O=S(=O)(NCCN1CC=CC1)c1cncc(Cl)c1`, the “Percent Effect” value is -138.1%.

As for `CCOCC1CN(S(=O)(=O)CC)Cc2cnn(CC3CC3)c21.O=C(O)C(F)(F)F` (stereo unspecified), the “Percent Effect” value is reported as -13.24%.

In the case of `O=C(NCC1CCOC1)c1csc(-c2ccc(F)cc2)n1` (stereo unspecified), the “Percent Effect” value is listed as -133.9%.

In the case of `Cc1cc(C)c(Cn2cncn2)cc1CN1CC[C@H]2CC[C@@H](C1)N2`, the “Percent Effect” value was 12.41%.

Take `CC1CN(C)c2ccccc2CN1C(=O)c1cc(C#N)cn1C` (stereo unspecified): the “Percent Effect” value is reported as -35.84%.

`CCOc1cc(C(=O)N2CCCC(c3noc(C(C)C)n3)C2)ccn1` (stereo unspecified): the “Percent Effect” value is -128.3%.

Turning to `COCC1CCN(S(=O)(=O)NCC2COc3ccccc3C2)CC1` (stereo unspecified), the “Percent Effect” value is reported as -101%.

On to `CN(CCO)C[C@@H]1CN(C(=O)c2c(F)cccc2Cl)C[C@@H]1CO`, for which the “Percent Effect” value is recorded as -48.12%.

On to `Cc1noc(C)c1CCCNc1cnccn1`, for which the “Percent Effect” value is -49.46%.

For the molecule `CCCc1nc(CN2CCCC2Cn2cncn2)no1` (stereo unspecified), the “Percent Effect” value is -44.73%.

For `OC(COCc1cccs1)Cn1cc(Cl)cn1` (stereo unspecified), the “Percent Effect” value was -34.56%.

Consider `CCN1Cc2ccccc2CC2(CCN(CC(=O)O)CC2)C1=O.O=C(O)C(F)(F)F`, for which the “Percent Effect” value is recorded as -102.3%.

As for `COc1ccc(CN(C)CCS(=O)(=O)c2ccc(Cl)cc2)cc1OC`, the “Percent Effect” value was -60.68%.

For `Cc1nc(CN2CCCN(Cc3nc4ccccc4o3)CC2)no1`, the “Percent Effect” value is -14.25%.

Regarding `CCOCC(O)CN1CCN(C(=O)c2ccccc2Cl)CC1` (stereo unspecified), the “Percent Effect” value is on record as -98.46%.

`COc1ccc(C(=O)N(CCO)Cc2ccccc2)c(OC)n1`: the “Percent Effect” value is given as -39.82%.

As to `Cc1ccnc(NC(=O)c2ccc(Br)o2)c1`, the “Percent Effect” value was -122.7%.

For `CCN(C)S(=O)(=O)NCC1CCCN(Cc2ccccc2F)C1` (stereo unspecified), the “Percent Effect” value was determined as 74.13%.

In the case of `O=C(CSC1CCc2ccccc2NC1=O)NCc1ccccc1` (stereo unspecified), the “Percent Effect” value is -28.24%.

For the molecule `Cc1c(Cl)cccc1S(=O)(=O)N1CCC2(CC1)OCCS2`, the “Percent Effect” value is recorded as -126%.

Regarding `CN1CCN(Cc2ccc(Cl)cc2)CC1C(=O)O` (stereo unspecified), the “Percent Effect” value is reported as -101.8%.

Take `Cc1cc2ccccc2n1CCC(=O)N1CCCC(O)(CN(C)C)CC1` (stereo unspecified): the “Percent Effect” value stood at 54.68%.

Turning to `CC(C)NC(=O)N1CCC2(CC(=O)N(c3cccc(F)c3)C2)C1` (stereo unspecified), the “Percent Effect” value is -10.77%.

For the molecule `Cc1csc2c(=O)n3c(nc12)CCN(C(=O)c1ccnn1C)CC3`, the “Percent Effect” value was -147.1%.

In the case of `Cc1nc(CN2CCCC(N(C)Cc3cnn(C)c3)C2)no1` (stereo unspecified), the “Percent Effect” value is -49.27%.

For the molecule `COc1ccc(CN(C)Cc2cccc(C#N)c2)c(OC)c1`, the “Percent Effect” value is reported as 25.49%.

As for `Cc1noc(C)c1CN1CC[C@H]2OCC[C@@]2(C(=O)NC2CCCC2)C1.O=C(O)C(F)(F)F`, the “Percent Effect” value was 8.677%.

As for `Cc1cccc(NC(=O)[C@@H]2CCCN2Cc2nc(C)c(C)o2)n1`, the “Percent Effect” value is listed as -28.43%.

Turning to `O=C(NCCOc1ccc(Cl)cn1)NCCc1ccccn1`, the “Percent Effect” value is -11.42%.
